Only some compounds are listed: those with a hit (about 3.4% of all), similar ones and a draw of the others.
PP5 primary: PP5 phosphatase inhibitors, primary screen, biochemical, fluorescence; Serine/threonine-protein phosphatase 5 (Homo sapiens), P53041; purified PP5c, OMFP substrate fluorescence; inhibition, % at 6.7 µM; 0.18% of 320,000 active;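 active = inhibition above the campaign's mean inhibition across all tested compounds plus 3 SD, cut at about 9.5% in these data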;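 note: 0% = DMSO only and 100% = 100 µM cantharidin control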
PAFAH1B2 FP inh: PAFAH1B2 enzyme inhibitors, primary screen, biochemical, fluorescence polarization, human; 1.2% of 340,000 active; inhibition, % at 3.39 µM; AID 492953, 2010; Platelet-activating factor acetylhydrolase IB subunit alpha2 (Homo sapiens), P68402; recombinant PAFAH1B2, FP-rhodamine activity probe;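 active = inhibition above the mean of all tested compounds plus 3 SD, cut at about 24% in these data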;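 note: 0% = enzyme with DMSO and 100% = wells lacking PAFAH1B2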
PAFAH1B3 inh: PAFAH1B3 enzyme inhibitors, primary screen, biochemical, fluorescence polarization, human | inhibition, % at 3.39 µM | AID 492972, 2010 | Platelet-activating factor acetylhydrolase IB subunit alpha1 (Homo sapiens), Q15102 | recombinant PAFAH1B3, FP-rhodamine probe | 0.28% of 340,000 active;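 active = inhibition above the screen-wide average of all tested compounds plus 3 SD, cut at about 25% in these data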;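 note: 0% = enzyme with DMSO only and 100% = wells lacking PAFAH1B3 protein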
Target sequence (Q15102 whole entry, looked up): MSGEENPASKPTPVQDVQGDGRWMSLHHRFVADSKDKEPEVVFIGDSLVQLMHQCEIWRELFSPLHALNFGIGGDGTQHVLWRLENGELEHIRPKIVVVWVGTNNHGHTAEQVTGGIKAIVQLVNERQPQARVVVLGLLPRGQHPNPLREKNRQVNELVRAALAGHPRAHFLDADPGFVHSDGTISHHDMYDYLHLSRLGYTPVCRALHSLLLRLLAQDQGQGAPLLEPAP
PP1 counter: PP1-alpha phosphatase inhibitors, primary screen, counter-screen for PP5 inhibitor project, biochemical, fluorescence, OMFP substrate, single point. Serine/threonine-protein phosphatase PP1-alpha catalytic subunit (Homo sapiens), P62136. purified PP1alpha. inhibition, % at 6.7 µM. 0.9% of 320,000 active. AID 2235, 2010;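 active = inhibition above the mean inhibition of all tested compounds plus 3 SD, computed separately for each screening campaign, cut at about 15% in these data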
Target sequence (P62136 whole entry, looked up): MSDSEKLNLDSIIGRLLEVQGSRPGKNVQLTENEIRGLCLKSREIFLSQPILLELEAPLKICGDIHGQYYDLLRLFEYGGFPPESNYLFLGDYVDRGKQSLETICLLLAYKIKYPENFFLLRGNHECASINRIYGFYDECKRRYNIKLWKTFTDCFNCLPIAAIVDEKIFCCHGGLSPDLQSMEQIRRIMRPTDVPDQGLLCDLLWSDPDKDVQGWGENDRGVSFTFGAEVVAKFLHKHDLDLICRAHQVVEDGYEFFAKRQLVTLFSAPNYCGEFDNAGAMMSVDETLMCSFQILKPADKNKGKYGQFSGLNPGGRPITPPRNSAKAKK
pPAFAH inh: pPAFAH enzyme inhibitors, primary screen, biochemical, fluorescence polarization, human; AID 463082, 2010; inhibition, % at 3.39 µM; recombinant pPAFAH, FP-rhodamine probe fluorescence polarization; Platelet-activating factor acetylhydrolase (Homo sapiens), Q13093; 1.5% of 330,000 active;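 active = inhibition above the mean inhibition across the screen plus 3 SD, cut at about 25% in these data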;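 note: inhibitors block binding of the rhodamine activity-based probe so polarization drops; 0% = enzyme with DMSO and 100% = wells lacking pPAFAH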
PAFAH2 FP inh: PAFAH2 enzyme inhibitors, primary screen, biochemical, fluorescence polarization, human; 0.99% of 340,000 active; recombinant PAFAH2, FP-rhodamine activity probe; AID 492956, 2010; inhibition, % at 3.39 µM; Platelet-activating factor acetylhydrolase 2, cytoplasmic (Homo sapiens), Q99487;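 active = inhibition above the mean over all tested compounds plus 3 SD, cut at about 30% in these data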;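 note: inhibitors block probe labeling of enzyme so polarization drops; 0% = enzyme with DMSO and 100% = wells lacking PAFAH2 protein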
Numbers without * were called inactive; x = not tested or not shown.

SMILES | PP5 primary | PAFAH1B2 FP inh | PAFAH1B3 inh | PP1 counter | pPAFAH inh | PAFAH2 FP inh
O=C(O)c1ccc(Nc2nc(-c3ccccc3)cs2)cc1 | 3 | 25* | 8 | 0 | 8 | 14
Cc1ccc(S(=O)(=O)N2[C@@H](c3ccc(Br)cc3)C(C(=O)O)=CC[C@H]2c2ccc(Cl)c(Cl)c2)cc1 | x | 87* | 0 | x | 21 | 0
CCN(CC(=O)Nc1c(F)cccc1F)C(=O)C1(c2ccccc2)CC1 | -1 | 4 | 0 | -5 | 0 | -1
COc1ccc(OC)c(C2Nc3c(Cl)ccc(C(=O)O)c3C3C=CCC32)c1 (configuration not stated) | 3 | 2 | 2 | 6 | 25* | 4
CCC(c1nnnn1CCc1ccccc1)N(Cc1ccco1)Cc1cc2c(C)ccc(C)c2[nH]c1=O (configuration not stated) | 1 | 5 | 0 | 16* | 3 | 6
Cc1ccc(C2(C)NC(=O)N(CC(=O)Nc3cc(S(=O)(=O)N4CCOCC4)ccc3OC(C)C)C2=O)cc1 (configuration not stated) | x | 3 | 8 | x | x | 0
COC(=O)C1CCN(C(=O)CN2C(=O)NC(CC(C)C)C2=O)CC1 (configuration not stated) | x | 2 | 0 | x | -1 | -5
COCCCNC1=C(Cl)C(=O)c2ccccc2C1=O | 2 | 6 | 9 | -5 | 2 | 0
Cc1cc(NC(=O)COC(=O)CSCc2ccc(Cl)c(Cl)c2)no1 | 3 | -1 | 5 | 0 | 31* | 7
Cc1ccc(-c2c3c(nc4sc(C(N)=O)c(N)c24)CCC3)cc1 | 4 | -7 | 4 | 4 | 28* | 0
C(=NOCCc1ccccc1)c1ccccn1 | x | 5 | 3 | x | x | 7
CC(C)(C)C(=O)COC(=O)c1ccc(O)cc1 | -1 | 5 | 4 | -1 | -6 | -1
Cc1ccc(S(=O)(=O)N(C)C)cc1NC(=O)COC(=O)c1sc2cc(Cl)ccc2c1Cl | 0 | -5 | -12 | -5 | 32* | -19
CCc1ccc(C2CC(c3ccc(C)cc3)Nc3nc(N)nn32)cc1 (configuration not stated) | -2 | 25* | 1 | -6 | -7 | 3
NC(=O)NC(=O)COC(=O)/C=C/c1cccs1 | 3 | 6 | 6 | -5 | -4 | 2
COc1ccc(-c2csc(CCN3N=C(C)CC3=O)n2)cc1 | 2 | -2 | 12 | -2 | 10 | 9
O=C(NC(Nc1nc2ccc([N+](=O)[O-])cc2s1)(C(F)(F)F)C(F)(F)F)c1ccccc1Cl | 6 | -5 | -3 | 2 | 33* | 2
CN1CCN(C(=O)CSc2nc(-c3cccs3)cc(-c3cccs3)c2C#N)CC1 | 1 | 4 | 6 | -2 | 28* | 19
Cc1cc([N+](=O)[O-])cc2c1NC(c1ccccn1)C1CC=CC21 (configuration not stated) | -1 | 5 | -2 | 1 | 14 | 7
COc1cc(OC)cc(C(=O)N[C@H](C(=O)NCc2ccc(F)cc2)C(C)C)c1 | 2 | -2 | 10 | 4 | 1 | 4
CCN=c1scc(-c2ccco2)n1/N=C/c1ccc(O)cc1 | -1 | 4 | 11 | -1 | 2 | 3
O=C(CSc1nnc(-c2ccc(F)cc2)c2ccccc12)Nc1cccc(Cl)c1 | -2 | -9 | -10 | 16* | -5 | -11
Cc1cccc(C(C)C)c1NC(=O)c1ccc(COc2ccc3c(C)cc(=O)oc3c2)cc1 | 4 | -8 | -18 | 17* | 4 | -12
CC(C)c1cc(CN2C(C)COCC2C)cc(C(C)C)c1O (configuration not stated) | x | 2 | 8 | x | x | 1
CCOc1ccc(NC(=O)CN(C)C(=O)CCCc2nc3ccccc3c(=O)[nH]2)cc1OCC | 1 | 0 | 6 | -2 | 1 | 1
SMILES | PP5 primary | PAFAH1B2 FP inh | PAFAH1B3 inh | PP1 counter | pPAFAH inh | PAFAH2 FP inh
CC(C)(c1cc(Br)c(O)c(Br)c1)c1cc(Br)c(O)c(Br)c1 | 0 | 7 | 7 | 1 | 14 | 21
CN(N=C(c1ccccc1)c1ccccc1)c1ccccc1 | x | 3 | 5 | x | x | 2
Cn1c(CCN2CCN(c3ccccn3)CC2)nc2cc(NS(=O)(=O)c3ccc(Cl)cc3)ccc21 | 2 | 26* | 0 | 2 | 14 | 1
COc1ccc(/C=C/C(=O)NC(=S)NNC(=O)Cc2cccs2)cc1 | 0 | -7 | 13 | 20* | 5 | 0
CC1=NN(c2ccccc2)C(=O)/C1=C/c1ccc(Cl)cc1 | x | 9 | 7 | x | x | 14
O=C(COC(=O)c1ccc(S(=O)(=O)N2CCCC2)cc1)Nc1ccccc1 | -2 | 1 | 3 | -1 | 5 | 4
O=C(N/N=C/c1ccc([N+](=O)[O-])o1)c1cn(-c2ccccc2)nc1-c1ccccc1 | 1 | -1 | 7 | 6 | 27* | -4
C=C1CCN([C@@H](CC(C)C)C(=O)Nc2nc3ccc(Cl)cc3s2)S(=O)(=O)c2ccccc21 | 1 | -9 | -9 | 5 | -6 | -20
COC(=O)/C(=C\c1c[nH]c2ccccc12)NC(C)=O | 2 | 0 | 8 | 16* | -3 | 4
O=C(O/N=C/c1ccc(Br)cc1)c1ccc(F)cc1 | 0 | 45* | 2 | -1 | -2 | 67*
Cc1ccc(S(=O)(=O)Nc2cc3c(cc2N2CCOCC2)n(C)c(=O)c(=O)n3C)cc1 | 0 | 12 | 12 | -2 | 0 | 11
Cc1cc(C)nc(NNS(=O)(=O)c2ccc(Cl)cc2)n1 | x | 26* | 10 | x | 1 | 10
O=C(COC(=O)c1cccnc1Cl)Nc1ncc(Cl)cc1Cl | 0 | 6 | 0 | 2 | 4 | 9
CCCCCCC[C@@H](C/C=C/CCC(=O)N(C)C/C(=C/Cl)C/C(=C\C(=O)N1CC(OC)=CC1=O)OC)OC | x | 3 | 7 | x | 28* | 8
O=C(Nc1ccncc1)C1(c2ccccc2)CCCC1 | 1 | 27* | 4 | 1 | -1 | 3
O=S(=O)(c1ccc(Cl)cc1)N1CCC(c2nc3ccccc3[nH]2)CC1 | 2 | 27* | 4 | 0 | 3 | 11
COC(=O)C1=C(C)NC2=C(C(=O)c3ccccc32)C1c1cccc(OC)c1 (configuration not stated) | -1 | 3 | 10 | 8 | 5 | 11

Compound activity from PubChem BioAssay.
